Test results from publication PMC5540273 (PLoS ONE, 2017).

Experiments:
Settings in all cases: concentration: 1 μM, replicates: in singlicate; n = 1
ZAK = tested on: ZAK
ZAP70 = tested on: ZAP70
p38-alpha = tested on: T1, p38-alpha
T1 construct: gene MAPK14

p38-beta = tested on: T2, p38-beta
T2 construct: gene MAPK11

p38-delta = tested on: p38-delta
p38-gamma = tested on: T3, p38-gamma
T3 construct: gene MAPK12
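Note: KINOMEscan kinase panel screen.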

Row | SMILES | %Inh (ZAK) [%] | %Inh (ZAP70) [%] | %Inh (p38-alpha) [%] | %Inh (p38-beta) [%] | %Inh (p38-delta) [%] | %Inh (p38-gamma) [%]
1 | COc1cc(Nc2ncc3c(C)nc(-c4cc5ccccc5[nH]4)n3n2)cc(OC)c1OC [GW869516] | 0 | 0 | 9 | 2 | 0 | 16
2 | COc1ccc(CNC(=O)NC2CCN(c3ccnc(Nc4ccc(F)cc4)n3)CC2)cc1 [GSK1379788] | 0 | 4 | 19 | 0 | 29 | 0
3 | CC(=O)Nc1nc2cnc(Nc3cc(NC(=O)c4cccc(C5(C#N)CC5)c4Cl)ccc3C)nc2s1 | 17 | 0 | 86 | 19 | 17 | 0
4 | O=C(NC1CCN(c2ccnc(Nc3ccc(F)cc3)n2)C1)c1cc2ccccc2s1 (stereo not drawn) [GSK1379716] | 20 | 0 | 7 | 0 | 45 | 67
5 | COc1cc(Nc2nccc(N3CCC(NC(=O)Nc4cccc(C(C)=O)c4)C3)n2)cc(OC)c1OC (stereo not drawn) [GSK1379753] | 0 | 12 | 0 | 0 | 41 | 0
6 | c1ccc(Oc2ccc(Nc3ccnc4cc(-c5ccc(CNCCN6CCOCC6)o5)ccc34)cc2)nc1 [GW567145] | 77 | 0 | 20 | 0 | 0 | 0
7 | COc1ccc(Nc2nccc(N3CCC(NC(=O)Nc4cccc(OC)c4)C3)n2)cc1 (stereo not drawn) [GSK1379742] | 2 | 3 | 1 | 0 | 29 | 0
8 | C[C@@H](Oc1cc(-n2cnc3cc(-c4ccnc(NCCS(C)(=O)=O)c4)ccc32)sc1C(N)=O)c1ccccc1Cl [GSK907232] | 27 | 0 | 0 | 14 | 29 | 0
9 | CCCCc1nn2ncccc2c1-c1ccnc(Nc2ccc(N3CCN(C)CC3)cc2)n1 [GW684941] | 51 | 0 | 94.2 | 43 | 21 | 0
10 | Cc1ccc(C(=O)Nc2ccc(Nc3ccnc4cc(-c5nccs5)ccc34)cc2O)cc1.Cl [GW494702] | 63 | 33 | 0 | 0 | 21 | 19
11 | Cc1cccc(NC(=O)Nc2ccc(Oc3ncnc4ccn(C)c34)cc2)c1 | 0 | 0 | 0 | 0 | 0 | 0
12 | Cc1ccc(C(=O)N2CC[C@@H](O)C2)cc1-n1c(C)cc(OCc2ccc(F)cc2F)c(Br)c1=O | 0 | 0 | 100 | 95.4 | 7 | 5
13 | CCc1ccc(-c2ccc3c(c2)-c2c(cnn2C)S(=O)(=O)N3C)cc1 | 3 | 0 | 9 | 4 | 23 | 14
14 | Cc1ccc(C)c(NC(=O)NC2CCN(c3ccnc(Nc4ccc(F)cc4)n3)C2)c1 (stereo not drawn) [GSK1379720] | 15 | 0 | 11 | 0 | 45 | 16
15 | COC(=O)Nc1nc2ccc(Oc3ccc(NC(=O)Nc4cc(C(F)(F)F)ccc4F)cc3)cc2n1C.Cl [GW692089] | 87 | 0 | 57 | 16 | 0 | 44
16 | Cl.NC(=O)c1cccc(Nc2nccc(Nc3ccc(Oc4c(Cl)cccc4Cl)c(Cl)c3)n2)c1 [GW659009] | 10 | 0 | 0 | 100 | 0 | 0
17 | O=C(O)C(F)(F)F.O=C(O)C(F)(F)F.O=c1[nH]ccc2nc(N[C@@H]3CCCNC3)nc(Nc3ccc(S(=O)(=O)N4CCOCC4)cc3)c12 [GSK2177277] | 0 | 71 | 0 | 0 | 57 | 40
18 | C[C@@H]1CC[C@@H](C(=O)Nc2ccccc2)CN1c1cc(-c2ccc3c(N)n[nH]c3c2)nc(N)n1 [GSK2286062] | 0 | 0 | 28 | 0 | 13 | 46
19 | COc1cc(Nc2nccc(-c3c(-c4cccc(NC(=O)c5c(F)cccc5F)c4)nn4ccccc34)n2)cc(OC)c1OC [GSK323521] | 0 | 0 | 0 | 7 | 43 | 42

Row | SMILES | %Inh (ZAK) [%] | %Inh (ZAP70) [%] | %Inh (p38-alpha) [%] | %Inh (p38-beta) [%] | %Inh (p38-delta) [%] | %Inh (p38-gamma) [%]
20 | O=C(Nc1cccc(-c2nn3ccccc3c2-c2ccnc(Nc3cccc(C(F)(F)F)c3)n2)c1)c1c(F)cccc1F [GSK292658] | 80 | 0 | 17 | 32 | 24 | 0
21 | Cn1cc(-c2[nH]c3cc(NC(=O)[C@H](N)C4CCCCC4)cc4c3c2C=NNC4=O)cn1 | 0 | 17 | 0 | 0 | 0 | 7
22 | COc1cccc(-c2ccc3c(NC(=O)C4CC4)n[nH]c3n2)c1 [SB-710903] | 0 | 48 | 23 | 0 | 40 | 0
23 | Cl.Cl.NCC(NCc1ccc(-c2ccnc3[nH]ccc23)s1)c1ccccc1 (stereo not drawn) [GSK1321565] | 15 | 0 | 27 | 0 | 3 | 0
24 | O=C(Nc1n[nH]c2nc(-c3ccc(O)cc3)ccc12)C1CC1 [SB-710363] | 23 | 0 | 0 | 11 | 0 | 20
25 | Cn1cc(-c2ccc3c(c2)CCN3C(=O)Cc2cccc(Cl)c2)c2c(N)ncnc21 [GSK2606590] | 0 | 0 | 0 | 0 | 57 | 29
26 | Cc1cccc(Nc2nc(N[C@H]3CCNC3)ncc2C(N)=O)c1.Cl [GSK2197149] | 0 | 0 | 0 | 0 | 19 | 0
27 | Oc1cc(Nc2ccnc3cc(I)ccc23)ccc1F [GW552771] | 73 | 0 | 4 | 0 | 27 | 0
28 | CN(C)S(=O)(=O)c1cc(-c2ccc3nccc(-c4cccc(S(N)(=O)=O)c4)c3c2)cnc1N [GSK1669921] | 0 | 4 | 0 | 0 | 44 | 23
29 | Cc1occc1-c1ncc(OC[C@@H](N)Cc2c[nH]c3ccccc23)cc1-c1ccc2[nH]nc(C)c2c1.O=C(O)C(F)(F)F [GSK682037] | 0 | 0 | 89 | 36 | 73 | 72
30 | c1ccc(-c2n[nH]cc2Nc2ccnc3ccccc23)nc1 [GW694077] | 0 | 0 | 2 | 0 | 0 | 0
31 | CSc1cccc2c(-c3ccncn3)c(-c3ccc(F)cc3)nn12 [GW514786] | 0 | 8 | 98 | 29 | 38 | 2
32 | Cl.c1ccc(-c2ccc3c(Nc4ccc5[nH]ccc5c4)ccnc3c2)nc1 [GW440138] | 0 | 49 | 20 | 0 | 41 | 0
33 | CCn1c(-c2nonc2N)nc2c(C#CC(C)(C)O)nc(OC[C@H](N)c3ccccc3)cc21 [GSK943949] | 0 | 0 | 0 | 0 | 0 | 34
34 | Nc1ncnc2c1nc(-c1ccccc1)n2-c1ccccc1 [SKF-97293] | 16 | 12 | 12 | 4 | 0 | 26
35 | Clc1ccc(-c2nn3ncccc3c2-c2ccnc(Nc3ccc4c(c3)OCCO4)n2)cc1 [GW829116] | 9 | 0 | 99.7 | 83 | 13 | 0
36 | CCS(=O)(=O)c1ccc(OC)c(Nc2nccc(-c3c(-c4cccc(NC(=O)c5c(F)cccc5F)c4)nn4ncccc34)n2)c1 [GSK326180] | 28 | 46 | 99.9 | 99.6 | 47 | 0
37 | NCCCC(NC(=O)c1cc(Br)c(-c2ccnc3[nH]ccc23)s1)c1ccccc1.O=C(O)C(F)(F)F.O=C(O)C(F)(F)F (stereo not drawn) [GSK1287544] | 59 | 0 | 0 | 0 | 0 | 10
